Bioassay records: PubChem BioAssay, National Center for Advancing Translational Sciences (NCATS)
TDP1 cell CPT: growth inhibition of DT40 Tdp1-/-;hTDP1 cells with camptothecin (screen for TDP1 inhibitors); chicken DT40 Tdp1-/-;hTDP1 cells + 20 nM CPT, ATP luminescence, 48 h; Potency, µM (titrated, usually from 46.2 µM), for inactives: at the highest dose activity change, negative = growth inhibition, hits mostly inhibitors; 12% of 420,000 active; further: potency means the concentration at half of the fitted maximal effect; nearly all actives have a fitted effect of over 55% in size
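Chicken DT40 Tdp1-/- cells stably complemented with human TDP1 were seeded at 400 cells/well in medium containing 20 nM camptothecin, exposed to pin-transferred compounds, and grown at 37 °C for at least 48 hr. Viability was read as ATP luminescence.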
HT1080NT lethal: kills 2HG-producing HT-1080-NT fibrosarcoma cells; HT-1080-NT fibrosarcoma viability, CellTiter-Glo ATP luminescence, 48 h; Potency, µM (top dose mostly 46.1 µM), for inactives: top-dose activity, negative = less viability, usual class: cytotoxic; 1.6% of 360,000 active; AID 686970;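 further: NT is the 2HG producing partner of a matched IDH1 knockdown line; potency means the concentration at half of the fitted maximal effect; 0% = DMSO-treated cells and -100% = media-only wells without cells; nearly all actives have a fitted effect of over 55% in size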
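A 48-hour cytotoxicity screen used HT-1080-NT cells plated 2 hours before compound delivery. ATP-based CellTiter-Glo luminescence measured viability, normalized to DMSO and no-cell controls.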
TDP1 cell noCPT: qHTS for Inhibitors of human tyrosyl-DNA phosphodiesterase 1 (TDP1): qHTS in cells in absence of CPT; DT40 Tdp1-/- hTDP1 cells, no CPT, ATP luminescence, 48 h; Potency, µM (highest dose often 46.2 µM), for inactives: at the top dose activity change, negative = growth inhibition, most hits filed as inhibitors; 15% of 420,000 active; further: potency means the concentration at half of the fitted maximal effect; nearly all actives have a fitted effect of over 55% in size
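Chicken DT40 Tdp1-/- cells stably complemented with human TDP1 were seeded at 400 cells/well with DMSO in place of 20 nM camptothecin. After compound pinning, cells grew at least 48 hr at 37 °C; viability read by CellTiter-Glo luminescence.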
IL-1B inflam inh: blocks inflammasome-driven IL-1 beta release. THP-1 LPS/ATP IL-1B secretion, AlphaLISA, 16 h; stronger effect = lower value. activity change, % at 57.5 µM. AID 743279. 4.7% of 360,000 active; in the data active means activity change below about -50%; inconclusive means mostly about -30% to -49%
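THP-1 cells pretreated 1 hr with compounds (up to 57.5 uM final), then stimulated with LPS (250 ng/mL final) plus ATP (1.25 mM final); secreted IL-1B measured by AlphaLISA after 16 hr, decreased signal indicating inhibition.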
HT1080 IDH1KD tx: toxicity to HT-1080 IDH1 knockdown cells (counter line) | HT-1080 IDH1 knockdown viability, ATP luminescence, 48 h | Potency, µM (series often up to 46.1 µM), for inactives: top-dose activity, negative = toxicity, actives largely listed as cytotoxic | 2% of 360,000 active;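 further: potency means the concentration at half of the fitted maximal effect; 0% = DMSO wells and -100% = cell-free medium wells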
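CellTiter-Glo luminescence after 48 h compound exposure at 37 degrees C of IDH1-knockdown HT-1080 cells in 5% FBS RPMI. %Activity scaled between DMSO wells and cell-free media wells, with curves fitted and assigned curve classes.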
Starred values were filed as active, the others as inactive; u = inconclusive; x = not tested or not shown; ! = not active in a repeat; [ ] = remark or other dose. Shown are actives, neighbours in structure and some others; about 19% of the full set was active somewhere. Unless noted, the call rests on the fitted dose curve; in most records, active means well fitted curve in the direction sought with a large enough effect; inconclusive means small, poorly fitted or top-dose-only effect, or another doubt; inactive means no such curve, though single readings can be large; an effect the other way counts as inactive or inconclusive. Unless noted, on the % scale 0 is the no-effect control and ±100 the full control effect.

SMILES	TDP1 cell CPT	HT1080NT lethal	TDP1 cell noCPT	IL-1B inflam inh	HT1080 IDH1KD tx
O=C(COC(=O)CN1C(=O)C2CCCCC2C1=O)Nc1cc(F)ccc1F (stereo not given)	u	-6%	-30%	10	-2%
COc1cc(CN(C(=O)COc2ccc(Br)cc2)c2ccccn2)cc(OC)c1OC	16µM*	x	16µM*	x	x
CC(=O)OCC(=O)[C@@]12OC3(CCCC3)O[C@@H]1C[C@H]1[C@@H]3CCC4=CC(=O)C=C[C@]4(C)[C@@]3(F)[C@@H](O)C[C@@]12C	2.3µM*!	u	4.6µM*	0	-23%
CCn1c(=O)c([N+](=O)[O-])c(N2CCSCC2)c2ccccc21	u	-18%	23µM*	-18	-13%
O=C1c2ccccc2C(O)(c2ncc[nH]2)N1CCc1ccccc1 (stereo not given)	u	12%	9%	13	9%
COc1ccccc1NC(=O)CSc1nnc(-c2nonc2NC(C)=O)n1-c1ccccc1	u	x	23µM*	x	x
Cc1ccc([C@H]2N[C@]3(CCCN(Cc4ccccc4)C3=O)[C@H]3C(=O)N(C)C(=O)[C@@H]23)cc1	-17%	1%	u	-4	2%
O=C(CCl)Nc1c2c(nn1-c1ccccc1)CSC2	21µM*	u	15µM*	-96*	u
O=C(CCS(=O)(=O)c1nc(-c2ccc3c(c2)OCO3)cc(C(F)(F)F)n1)Nc1ccc(Br)cc1	4.1µM*	x	3.3µM*	x	x
COC(=O)CSc1ncccc1-c1nc2ccccc2[nH]1	-26%	2%	u	-11	-5%
COc1ccccc1C(=O)COC(=O)c1ccc(N(C)C)cc1	u	0%	18µM*	-11	-2%
Cc1ccc(CNC(=O)C2(C)CCN2C(=O)Cc2ccc(-c3ccccc3)cc2)cc1 (stereo not given)	u	u	23µM*	-11	u
COc1ccc(CNS(=O)(=O)c2cc3c(cc2Cl)N(C(C)=O)CCO3)cc1	-23%	x	u	x	x
O=C(CCCN1C(=O)/C(=C/c2ccccc2Cl)SC1=S)Nc1cccnc1	4.6µM*	-2%	16µM*	u	0%
CCN1CCc2c(sc(-n3cccc3)c2C(C)NC(=O)Nc2ccccc2C)C1 (stereo not given)	u	x	23µM*	x	x
CCCc1nc2ccc(Cl)cn2c1Cc1ccsc1	21µM*	u	13µM*	21	-28%
CCC(=O)c1cc(F)c(N2CCN(C(=O)Cc3ccccc3)CC2)cc1C	21µM*	1%	15µM*	-15	-10%
Cc1ccc(CN(Cc2ccccn2)C(=O)Nc2ccc(C)c(C)c2)cc1	u	-19%	u	-58*	u
COc1ccc(CSc2nc3ccncc3n2CC(=O)Nc2ccc(C)c(F)c2)cc1	-28%	x	-15%	x	x
O=C(C1CCCN(S(=O)(=O)c2ccc(Br)cc2)C1)N1CCN(Cc2ccccc2)CC1 (stereo not given)	16µM*	6%	u	-52*	-17%
c1ccc(-c2nc3nc4ccccc4nc3n2Cc2ccco2)cc1	u	-3%	22µM*	-7	1%
CNc1nc2ccccc2n1/N=C/c1cccc(OC)c1OC	u	-1%	21µM*	-6	-28%
CCN(CC)C(=O)[C@H]1CC(CC(=O)NCCCOC)C(=O)N2CCc3c([nH]c4ccccc34)[C@]12C (stereo not given in full)	0%	-2%	-7%	21	-2%
Cc1ccc(C(=O)O)cc1NC(=S)NC(=O)c1ccc(-c2ccccc2)cc1	9%	-9%	-19%	0	-22%
N#Cc1c(-c2ccc3c(c2)OCO3)csc1N	-19%	-16%	-26%	-60*	-7%
SMILES	TDP1 cell CPT	HT1080NT lethal	TDP1 cell noCPT	IL-1B inflam inh	HT1080 IDH1KD tx
Clc1ccc2c(c1)C(N1CCNCC1)=Nc1ccccc1O2	15µM*!	-12%	7.3µM*!	0	4%
CC1(C)CC(=O)C2=C(C1)c1c(ccc3ccccc13)NC2c1ccc(Br)o1 (stereo not given)	u	u	21µM*	u	u
Cn1c(=O)c2c([nH]c(=O)n2Cc2ccc(Cl)cc2Cl)n(C)c1=O	2%	x	8%	x	x
COc1ccc(C2=NS(=O)(=O)N(C)C(C(=O)Nc3ccc(C(C)=O)cc3)=C2)cc1OC	18µM*	-16%	12µM*	-97*	-9%
Cc1cc(Cl)ccc1OC(C)C(=O)NNC(=O)C1CCCCC1C(=O)O (stereo not given)	-28%	-1%	-31%	-16	-2%
CC(C)(C)c1nc(SCC(=O)NC2CCCC2)c2ccccc2n1	-24%	-14%	-25%	-62*	-17%
Cc1cccc2cc(CN(C(=O)c3ccc(N4CCCCC4)cc3)C3CC3)c(N3CCC(O)CC3)nc12	-1%[9.04 µM]	x	-24%	x	x
C=CCOc1ccc(CNCC2CCCO2)cc1 (stereo not given)	u	7%	-8%	4	9%
CN1C(CC(=O)Nc2ccc(Cl)cc2Cl)c2ccccc2CC1(C)C (stereo not given)	10µM*	-13%	16µM*	x	u
CCOc1ccc(NC(=O)CN(C)C2=NS(=O)(=O)c3ccccc32)cc1	-19%	5%	-25%	12	4%
C=CCNC(=O)c1onc(CSc2cccc(C)c2)c1C(=O)O	-10%	-6%	-8%	6	-18%
COc1ccccc1N(CC(=O)NCc1ccccc1C)S(=O)(=O)c1ccc(C)cc1	u	-17%	u	-1	-1%
CC1C(=O)CCC2[C@]1(C)CCC1[C@]2(C)CC[C@@]2(C)C3CC(C)(C)CC[C@]3(C)CC[C@@]12C (stereo not given in full)	7%	x	-9%	x	x
CC(=O)Nc1ccccc1NC(=O)C/C(C)=N/NC(=O)c1ccc([N+](=O)[O-])c(Cl)c1	-18%	17%	-8%	14	18%
O=C(CCCCN1CCCCC1)c1ccccc1	-8%	3%	-14%	-6	12%
CC(C)(C)NC(=O)CN(C(=O)c1snc(C(=O)NC2CCCCC2)c1N)c1ccccc1F	u	-11%	21µM*	u	-15%
CCOC(=O)n1c(=O)n(Cc2ccc(Cl)cc2Cl)c2ccccc21	u	-23%	u	-8	-3%
Cc1cc(C)cc(-n2ccnc2SCC(=O)Nc2ccc(C)cc2C)c1	16µM*	x	21µM*	x	x
COCCn1c(C)cc(C(=O)CSc2nc3ccccc3s2)c1C	13µM*	u	18µM*	23	u
O=c1[nH]c(=S)[nH]c2c1C(c1ccc(Cl)cc1)OC(C1CCCCC1)C2 (stereo not given)	u	u	u	3	u
